Results: PubChem BioAssay (Tox21)
Values joined by “and” are separate entries in the source; they are usually repeats but may differ in a detail not shown here. Equal entries are not always repeated. Records with an inconclusive call do not appear. A call without a number means that no potency is given here. Some structures have more than one record in an assay (separate samples or runs), and their calls can disagree. Active and inactive are the calls of the source. Unless noted, calls come from the whole dose curve.

Experiments:
[1] = Nuclear factor erythroid 2-related factor 2/antioxidant responsive element (Nrf2/ARE) small molecule agonists: qHTS cell viability counter screen in human keratinocytes (AID 1919968; active = well fitted curve in the direction sought with a large enough effect in the repeat runs; an effect the other way counts as inactive or inconclusive; note: nearly all actives have a fitted effect of over 55% in size; note: potency is the fitted concentration of half-maximal effect)
In short: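 CellTiter-Fluor fluorescence, read 1 h after reagent, gave viability in the same wells as the ARE-luciferase assay. KeratinoSens cells (1,500/well) had 23 h compound exposure at 37 C/5% CO2 following 5 h plating.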

[2] = target: Gonadotropin-releasing hormone receptor (Homo sapiens) (UniProt P30968); assay: Human gonadotropin-releasing hormone receptor (GnRHR) small molecule agonists, calcium flux assay in GnRHR-HEK293 cells (AID 1920063); note: nearly all actives have a fitted effect of over 35% in size; note: potency is the fitted concentration of half-maximal effect
In short: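 Agonist mode: compounds at 15 concentrations, in triplicate, went onto calcium dye-loaded GnRHR-HEK293 cells. Intracellular calcium was then followed as 480/540 nm fluorescence at 1 s intervals over 3 min.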

[3] = G protein-coupled receptor (GPCR) small molecule agonists, calcium flux assay: HEK293 wild type cell line counter screen (AID 1920065); note: potency is the fitted concentration of half-maximal effect
In short: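 Calcium flux counter screen: compound added in agonist mode at 15 concentrations in triplicate to dye-loaded parental HEK293 cells. Fluorescence (480/540) read kinetically for 3 min; ATP served as positive control.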

[4] = p53 small molecule agonists, cell-based qHTS assay with human liver microsomes (AID 1963577);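 note: p53 response element beta-lactamase reporter cells with liver microsomes plus NADPH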
In short: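 Reporter activation was measured by LiveBLAzer fluorescence intensity in p53RE-bla cells, which had been exposed to compounds for 16 h at 37 C alongside 0.5 mg/mL human liver microsomes and 0.5 mg/mL NADPH (final concentrations).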

[5] = p53 small molecule agonists, cell-based qHTS assay with rat liver microsomes (AID 1963578)
In short: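 Compound in DMSO added to p53RE-bla cells 5 h post-plating; rat microsomes/NADPH 0.5 mg/mL final; 16 h, 37 C; LiveBLAzer 2 h RT.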

[6] = p53 small molecule agonists, cell-based qHTS assay with human liver microsomes: qHTS cell viability counter screen (AID 1963579); note: nearly all actives have a fitted effect of over 45% in size; note: potency is the fitted concentration of half-maximal effect
In short: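 HLM-supplemented (0.5 mg/mL final) and NADPH-supplemented (0.5 mg/mL final) p53RE-bla cultures, 4,000 cells per well, were dosed with compounds in DMSO for 16 h at 37 C; luminescent ATP detection (CellTiter-Glo, 30 min, room temperature) quantified surviving cells.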

[7] = p53 small molecule agonists, cell-based qHTS assay: qHTS cell viability counter screen (AID 1963581); note: nearly all actives have a fitted effect of over 45% in size; note: potency is the fitted concentration of half-maximal effect
In short: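 Counter screen read by CellTiter-Glo luminescence (ATP content, 30 min at room temperature), run in the same wells as the beta-lactamase reporter read. HCT-116 p53RE-bla cells saw compounds for 16 h at 37 C.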

[8] = p53 small molecule agonists, cell-based qHTS assay (AID 1963582; active = well fitted activation curve with a large enough effect in the signal ratio in the repeat runs, not every such curve was filed as active; the % refers to the signal ratio)
In short: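 Read-out is beta-lactamase FRET fluorescence after 2 h at room temperature with LiveBLAzer B/G substrate. p53 response element-bla cells were treated 16 h at 37 C with compounds in DMSO, added 5 h after seeding.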

[9] = cAMP Responsive Elements (CRE) small molecule agonists, cell-based qHTS assay (AID 1963590)
In short: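 Agonist mode: compound added to CRE-bla HEK 293T cells (2,000/well, 18 h after plating) for 3 h at 37 C/5% CO2. Reporter activity detected via FRET beta-lactamase substrate, 2 h room-temperature loading.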

[10] = cAMP Responsive Elements (CRE) small molecule antagonists, cell-based qHTS assay (AID 1963591; active = well fitted inhibition curve with a large enough effect in the signal ratio in the repeat runs, not every such curve was filed as active; the % refers to the signal ratio)
In short: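 Antagonist mode: compounds are added alongside the adenylyl cyclase activator NKH477 (0.25 uM final) to CRE-bla HEK293T cells for 3 h. LiveBLAzer FRET substrate, 2 h at room temperature, reports bla expression.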

[11] = target: Beta-2 adrenergic receptor (Homo sapiens) (UniProt P07550); assay: Adrenergic beta2 receptor (ADRB2) small molecule antagonists, cell-based qHTS assay (AID 1963592); note: nearly all actives have a fitted effect of over 50% in size; note: potency is the fitted concentration of half-maximal effect
In short: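 Assay format: CHO-ADRB2 cells, 18-20hr seeding at 37C/5% CO2, then compound plus 1nM isoproterenol agonist mix for 0.5hr RT. Homogeneous time-resolved fluorescence cAMP detection after 1hr, expressed as 665/615 nm ratio.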

[12] = target: D(2) dopamine receptor (Homo sapiens) (UniProt P14416); assay: Dopamine D2 receptor (DRD2) small molecule agonists, cell-based qHTS assay (AID 1963594); note: nearly all actives have a fitted effect of over 35% in size; note: potency is the fitted concentration of half-maximal effect
In short: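 HEK293 cells stably expressing DRD2 were cultured 24 h at 37 C, then given Ro20-1724 (0.1 mM final) and compounds for 10 min at room temperature. NKH477 (200nM) was then added for 30 min. cAMP was read by HTRF.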

[13] = target: D(2) dopamine receptor (Homo sapiens) (UniProt P14416); assay: Dopamine D2 receptor (DRD2) small molecule antagonists, cell-based qHTS assay (AID 1963595; active = well fitted inhibition curve with a large enough effect in the signal ratio in the repeat runs, with a control signal flat; the % refers to the signal ratio; note: potency is the fitted concentration of half-maximal effect)
In short: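 HEK293 cells stably expressing DRD2 were preincubated with 0.1 mM Ro20-1724, then with compound for 10 min at room temperature. Cells were stimulated with 200 nM NKH477 plus 12 nM quinpirole for 30 min, and cAMP was read by HTRF.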

[14] = target: KiSS-1 receptor (Homo sapiens) (UniProt Q969F8); assay: Human kisspeptin (KISS1R) small molecule agonists, calcium flux assay in KISS1R-HEK293 cells (AID 1920064; active = well fitted curve in the direction sought with a large enough effect in the repeat runs; an effect the other way counts as inactive or inconclusive; note: potency is the fitted concentration of half-maximal effect)
In short: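 Agonist mode: intracellular calcium rise tracked at 1 s intervals over 3 min (480/540 nm) immediately after compound addition to dye-loaded KISS1R-HEK293 stable cells. Each compound tested at 15 concentrations in triplicate.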

[15] = target: 5-hydroxytryptamine receptor 2A (Homo sapiens) (UniProt P28223); assay: 5-hydroxytryptamine receptor 2A (HTR2A) small molecule agonists, cell-based qHTS assay (AID 1963587); note: nearly all actives have a fitted effect of over 30% in size; note: potency is the fitted concentration of half-maximal effect
In short: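 HTR2A-CHO cells, plated 18 h at 37 C/5% CO2, dye-loaded 1 h at 37 C; compounds in DMSO added by pin tool (agonist mode). Intracellular calcium flux read as kinetic fluorescence on FDSS over 2 min at 1 s intervals.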

[16] = target: Muscarinic acetylcholine receptor M1 (Homo sapiens) (UniProt P11229); assay: Cholinergic receptor muscarinic 1 (CHRM1) small molecule antagonists, cell-based qHTS assay (AID 1963588); note: nearly all actives have a fitted effect of over 40% in size; note: potency is the fitted concentration of half-maximal effect
In short: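 Compounds were tested at 15 concentrations in three independent runs. Dye-loaded CHRM1-CHO cells were exposed 5 min at room temperature before stimulation by acetylcholine added at 50nM. Intracellular calcium was read kinetically on FDSS for 3 min.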

[17] = target: Muscarinic acetylcholine receptor M1 (Homo sapiens) (UniProt P11229); assay: Cholinergic receptor muscarinic 1 (CHRM1) small molecule agonists, cell-based qHTS assay (AID 1963589); note: nearly all actives have a fitted effect of over 35% in size; note: potency is the fitted concentration of half-maximal effect
In short: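 Agonist-mode calcium-flux screen: compounds at 15 concentrations, three independent runs, were pin-transferred onto dye-loaded human CHRM1-CHO cells. Fluorescence was then recorded kinetically every second over minutes.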

[18] = p53 small molecule agonists, cell-based qHTS assay with rat liver microsomes: qHTS cell viability counter screen (AID 1963580); note: nearly all actives have a fitted effect of over 45% in size; note: potency is the fitted concentration of half-maximal effect
In short: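 Counter screen for cytotoxicity under metabolic activation: rat liver microsomes and NADPH, 0.5 mg/mL final each, added with compounds to p53RE-bla HCT-116 cells; 16 h at 37 C, then ATP luminescence read.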

[19] = target: 5-hydroxytryptamine receptor 2A (Homo sapiens) (UniProt P28223); assay: 5-hydroxytryptamine receptor 2A (HTR2A) small molecule antagonists, cell-based qHTS assay (AID 1963586); note: nearly all actives have a fitted effect of over 45% in size; note: potency is the fitted concentration of half-maximal effect
In short: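 CHO cells stably expressing human HTR2A were plated for 18 h at 37 C, then loaded with calcium dye for 1 h. Compounds were preincubated 5 min at room temperature before DOI (4 nM solution) was added. Kinetic fluorescence was read for 3 min.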

[20] = target: Beta-2 adrenergic receptor (Homo sapiens) (UniProt P07550); assay: Adrenergic beta2 receptor (ADRB2) small molecule agonists, cell-based qHTS assay (AID 1963593);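 note: CHO cells stably overexpressing human ADRB2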
In short: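 CHO cells stably over-expressing ADRB2 were plated overnight at 37C, then dosed with compounds plus a stimulation mix containing 100uM IBMX and 25uM Ro-20-1724 for 0.5hr at room temperature. cAMP was measured by HTRF competition, 1hr.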

Chain of 5-hydroxytryptamine receptor 2A (Homo sapiens) (P28223 whole entry, looked up): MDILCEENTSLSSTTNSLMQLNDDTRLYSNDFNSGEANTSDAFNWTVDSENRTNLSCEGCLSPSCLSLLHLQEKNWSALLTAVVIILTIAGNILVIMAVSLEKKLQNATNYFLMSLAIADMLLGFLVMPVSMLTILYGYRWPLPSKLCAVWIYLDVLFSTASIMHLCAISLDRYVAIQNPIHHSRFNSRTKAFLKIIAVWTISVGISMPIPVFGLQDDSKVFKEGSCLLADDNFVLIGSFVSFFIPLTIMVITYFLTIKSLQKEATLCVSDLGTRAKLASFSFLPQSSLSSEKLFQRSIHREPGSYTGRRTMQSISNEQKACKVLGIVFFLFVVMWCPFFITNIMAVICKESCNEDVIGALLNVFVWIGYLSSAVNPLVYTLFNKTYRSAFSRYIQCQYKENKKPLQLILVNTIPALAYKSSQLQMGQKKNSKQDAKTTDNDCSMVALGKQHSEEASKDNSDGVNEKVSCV
Chain of Muscarinic acetylcholine receptor M1 (Homo sapiens) (P11229 whole entry, looked up): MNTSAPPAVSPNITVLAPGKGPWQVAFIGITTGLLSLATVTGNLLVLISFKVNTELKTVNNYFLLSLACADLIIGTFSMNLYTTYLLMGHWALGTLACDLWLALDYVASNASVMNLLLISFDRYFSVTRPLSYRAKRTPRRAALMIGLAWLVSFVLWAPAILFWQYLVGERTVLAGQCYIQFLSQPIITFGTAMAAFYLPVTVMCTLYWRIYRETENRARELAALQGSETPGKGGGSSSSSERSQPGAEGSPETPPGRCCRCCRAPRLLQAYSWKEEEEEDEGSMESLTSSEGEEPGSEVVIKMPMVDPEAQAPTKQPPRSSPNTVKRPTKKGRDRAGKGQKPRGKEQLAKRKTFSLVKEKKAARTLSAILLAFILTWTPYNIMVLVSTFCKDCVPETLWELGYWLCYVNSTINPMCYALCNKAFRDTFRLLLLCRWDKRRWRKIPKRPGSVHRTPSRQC
Chain of KiSS-1 receptor (Homo sapiens) (Q969F8 whole entry, looked up): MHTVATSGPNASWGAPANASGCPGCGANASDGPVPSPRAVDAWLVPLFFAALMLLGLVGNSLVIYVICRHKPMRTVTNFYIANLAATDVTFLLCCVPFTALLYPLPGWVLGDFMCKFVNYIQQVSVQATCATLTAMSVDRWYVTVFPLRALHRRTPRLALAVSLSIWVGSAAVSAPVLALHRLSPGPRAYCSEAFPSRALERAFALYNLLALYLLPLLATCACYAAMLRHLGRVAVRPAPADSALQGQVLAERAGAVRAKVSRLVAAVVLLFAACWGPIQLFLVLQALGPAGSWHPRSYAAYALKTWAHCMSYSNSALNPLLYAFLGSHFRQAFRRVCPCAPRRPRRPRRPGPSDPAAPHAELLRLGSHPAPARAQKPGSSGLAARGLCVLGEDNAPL
Chain of Gonadotropin-releasing hormone receptor (Homo sapiens) (P30968 whole entry, looked up): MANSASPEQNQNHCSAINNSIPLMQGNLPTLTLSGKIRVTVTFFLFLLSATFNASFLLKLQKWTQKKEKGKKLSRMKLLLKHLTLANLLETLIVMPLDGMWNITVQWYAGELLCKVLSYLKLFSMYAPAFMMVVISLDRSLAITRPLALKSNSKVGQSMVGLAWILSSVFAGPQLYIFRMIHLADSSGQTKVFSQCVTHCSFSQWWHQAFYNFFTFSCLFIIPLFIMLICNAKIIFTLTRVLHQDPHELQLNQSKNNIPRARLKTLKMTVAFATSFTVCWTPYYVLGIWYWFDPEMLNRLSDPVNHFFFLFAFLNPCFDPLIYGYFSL
Chain of D(2) dopamine receptor (Homo sapiens) (P14416 whole entry, looked up): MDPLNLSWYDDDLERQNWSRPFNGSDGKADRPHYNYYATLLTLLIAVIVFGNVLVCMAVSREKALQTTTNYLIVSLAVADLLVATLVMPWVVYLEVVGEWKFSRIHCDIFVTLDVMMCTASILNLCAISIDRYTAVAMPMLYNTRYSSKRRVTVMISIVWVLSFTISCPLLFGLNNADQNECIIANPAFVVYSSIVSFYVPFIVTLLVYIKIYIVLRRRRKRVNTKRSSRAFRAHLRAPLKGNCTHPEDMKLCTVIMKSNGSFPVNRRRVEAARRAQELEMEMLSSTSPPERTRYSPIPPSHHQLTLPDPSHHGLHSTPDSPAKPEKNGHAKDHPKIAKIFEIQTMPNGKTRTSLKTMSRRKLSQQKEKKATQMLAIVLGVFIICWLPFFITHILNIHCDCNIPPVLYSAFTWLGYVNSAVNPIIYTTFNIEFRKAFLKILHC
Chain of Beta-2 adrenergic receptor (Homo sapiens) (P07550 whole entry, looked up): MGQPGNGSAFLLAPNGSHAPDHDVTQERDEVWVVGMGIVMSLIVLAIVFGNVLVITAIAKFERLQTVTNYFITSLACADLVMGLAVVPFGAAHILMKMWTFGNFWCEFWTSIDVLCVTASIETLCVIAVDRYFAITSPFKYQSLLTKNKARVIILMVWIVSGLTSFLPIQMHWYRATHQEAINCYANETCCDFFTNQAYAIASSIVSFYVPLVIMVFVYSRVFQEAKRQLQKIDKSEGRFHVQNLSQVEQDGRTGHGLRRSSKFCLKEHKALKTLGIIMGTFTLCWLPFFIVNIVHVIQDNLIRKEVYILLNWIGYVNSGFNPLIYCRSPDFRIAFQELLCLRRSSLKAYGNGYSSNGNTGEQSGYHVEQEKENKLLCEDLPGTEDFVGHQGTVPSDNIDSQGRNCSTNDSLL

Compound | Potency [1] | Potency [2] | Potency [3] | Potency [4] | Potency [5] | Potency [6] | Potency [7] | Potency [8] | Potency [9] | Potency [10] | Potency [11] | Potency [12] | Potency [13] | Potency [14] | Potency [15] | Potency [16] | Potency [17] | Potency [18] | Potency [19] | Potency [20]
CC(NC(C)(C)C)C(=O)c1cccc(Cl)c1 (configuration not stated) | inactive | inactive | inactive | inactive | inactive | inactive | inactive | inactive | inactive | inactive | inactive | inactive | inactive |  |  |  |  |  |  | 
Cc1[nH]c(=O)n(C(C)(C)C)c(=O)c1Cl | inactive | inactive | inactive |  |  | inactive |  |  | inactive | inactive | inactive | inactive | inactive | inactive | inactive | inactive | inactive |  |  | 
O=C(O)CCCOc1ccc(Cl)cc1Cl | inactive | inactive |  |  | inactive | inactive and 29.4 µM (active) | inactive |  |  |  | inactive | inactive | inactive | inactive | inactive | inactive | inactive | inactive | inactive | inactive
CC(Cl)C(=O)O (configuration not stated) |  | inactive | inactive | inactive | inactive | inactive | inactive | inactive | inactive | inactive | inactive | inactive | inactive | inactive | inactive | inactive | inactive | inactive | inactive | inactive
[Cl-].[Cl-].[Cl-].[Fe+3] | inactive | inactive | inactive |  |  | inactive |  |  | inactive | inactive | inactive | inactive |  | inactive | inactive | inactive | inactive | inactive | inactive | inactive
C#CCOC(C(=O)OCCN(C)C)(c1ccccc1)c1ccccc1 | inactive | inactive | inactive |  |  |  | inactive | inactive | inactive |  | inactive | inactive | inactive | inactive | inactive | inactive | inactive | inactive | inactive | 
OC(O)C(Cl)(Cl)Cl | inactive |  | inactive | inactive | inactive | inactive | inactive | inactive | inactive |  | inactive | inactive | inactive | inactive | inactive | inactive | inactive |  | inactive | inactive
CCCCCCn1cc[n+](C)c1 | inactive | inactive | inactive |  |  | inactive |  |  | inactive | inactive | inactive | inactive | inactive | inactive | inactive | inactive | inactive | inactive | inactive | inactive
CCCCn1cc[n+](C)c1C | inactive | inactive | inactive |  |  | inactive | inactive |  | inactive | inactive | inactive | inactive | inactive | inactive | inactive | inactive | inactive | inactive |  | inactive
CCC(C)(C#N)N=NC(C)(C#N)CC (configuration not stated) | inactive |  | inactive | inactive | inactive | inactive | inactive | inactive | inactive | inactive | inactive | inactive |  | inactive | inactive |  | inactive | inactive | inactive | inactive
CCCCCCCCCC(CC)c1ccc(S(=O)(=O)O)cc1 (configuration not stated) | inactive and 26.6 µM (active) |  | inactive |  |  | inactive | inactive and 48.5 µM (active) |  | inactive | inactive | inactive | inactive and 54.5 µM (active) |  | inactive |  | inactive | inactive | inactive and 40.8 µM (active) | inactive and 37.5 µM (active) | inactive
COc1ccc(O)c(C(C)(C)C)c1 |  | inactive | inactive | inactive | inactive | inactive | inactive |  |  | inactive | inactive | inactive | inactive | inactive | inactive | inactive | inactive | inactive | 23.7 µM (active) and inactive | inactive
CCC[CH2][Sn]([Cl])([CH2]CCC)[CH2]CCC |  | 7.78 µM (active) and 38.9 µM (active) | 34.7 µM (active) | inactive | inactive |  | 1.29 µM (active) and inactive |  |  |  | 1.09 µM (active) and 1.37 µM (active) |  | 15.4 µM (active) and 19.3 µM (active) | 43.6 µM (active) | 11 µM (active) and 34.7 µM (active) | 16.8 µM (active) | 21.9 µM (active) and 38.9 µM (active) | 4.09 µM (active) and 4.08 µM (active) | 18.8 µM (active) | 
c1nc[nH]n1 |  | inactive | inactive | inactive | inactive | inactive |  | inactive | inactive | inactive | inactive | inactive | inactive | inactive | inactive | inactive | inactive | inactive | inactive | 
